Test results published in ChEMBL document CHEMBL1157539, “Thousands of chemical starting points for antimalarial lead identification” (Nature, 2010).

Columns and labels:
Type in all cases: functional
Plasmodium falciparum [1] = assay: GSK_TCMDC: Inhibition of Plasmodium falciparum 3D7 in whole red blood cells, using parasite LDH activity as an index of growth. Test compounds present at 2uM
Plasmodium falciparum [2] = assay: GSK_TCMDC: Inhibition of Plasmodium falciparum Dd2 in whole red blood cells, using parasite LDH activity as an index of growth. Test compounds present at 2uM
HepG2 = assay: GSK_TCMDC: Percent inhibition of human HepG2 cell line. Test compounds present at 10uM.

SMILES | Inhibition (Plasmodium falciparum [1]) [%] | Inhibition (Plasmodium falciparum [2]) [%] | Inhibition (HepG2) [%]
O=C(/C=C/c1ccc(Cl)c(Cl)c1)N1CCC(CN2CCC(Cc3c[nH]c4ccccc34)CC2)CC1 | 98 | 13 | 24
Cc1ccc(NC(=O)NC2CCN(CCCCCNC(=O)C3CC3c3ccc(Cl)c(Cl)c3)CC2)cc1 (centres undefined) | 100 | 19 | 35
Br.Oc1cccc(CCNCCCCCCNCCc2ccc(Cl)cc2)c1 | 96 | 0 | 23
CCC[C@@H]([C@@H](CC1CCCCC1)C(=O)N[C@H](C(=O)Nc1nccs1)C(C)(C)SC)N(O)C=O | 97 | 98 | 51
CCCC(C)c1cnc2nc(N)nc(N)c2c1C (centres undefined) | 95 | 1 | 67
O=C(c1ccc(Cl)cc1)C1CCCN(C2CCN(CCc3ccccc3)CC2)C1 (centres undefined) | 96 | 51 | 37
CN(C(=O)Nc1ccc(C(F)(F)F)cc1)C1CCN(CCCCCNC(=O)/C=C/c2ccc(Cl)c(Cl)c2)CC1 | 100 | 38 | 57
COc1cc(-c2nc(-c3ccc(C(=O)c4ccc(F)cc4)cc3)c(-c3ccccc3)[nH]2)cc(OC)c1O | 100 | 100 | 0
COc1cc(NC2=NS(=O)(=O)c3cc(Cl)ccc3N2C)cc(OC)c1OC.O=C(O)C(F)(F)F | 100 | 100 | 0
COCc1nc(N)nc(N)c1-c1ccc(Cl)c(Cl)c1 | 84 | 1 | 4
CN(C)CCOc1cc(NC(=O)c2ccc(-c3ccc(Cl)cc3Cl)cc2)ccc1-c1ccccc1 | 98 | 26 | 45
O=C(/C=C/c1ccc(Cl)c(Cl)c1)NCCCCCN1CC[C@H](NC(=O)/C=C/c2ccccc2)C1 | 93 | 1 | 10
COCCn1c(Sc2ccc(C#N)c([N+](=O)[O-])c2)nnc1-c1ccc(N(C)C)cc1 | 89 | 66 | 2
Cc1cc(CNCCCCCCCNCc2cccc([N+](=O)[O-])c2)ccc1O | 100 | 0 | 6
O=C(Nc1cccc(C(F)(F)F)c1)Nc1ccc(Cl)c(Cl)c1 | 100 | 100 | 5
Cc1c(CNCCCNc2cc(=O)c3ccccc3[nH]2)sc(C(F)=C(F)F)c1Br.Cl | 94 | 18 | 7
CCOC(=O)Cn1ccc2c(NCc3ccccc3)nc(C)nc21 | 96 | 0 | 64

SMILES | Inhibition (Plasmodium falciparum [1]) [%] | Inhibition (Plasmodium falciparum [2]) [%] | Inhibition (HepG2) [%]
O=C(NC1CCC1)C1CCN(C(c2ccc(Cl)cc2)c2ccc(Cl)cc2)CC1 | 95 | 70 | 6
COc1ccc(-n2ncc(C(=O)N3CCC4(C3)C(=O)N(c3ccccc3)c3ccccc34)c2C)cc1 (centres undefined) | 88 | 91 | 45
COc1ccc(CN2CCCN(Cc3cccc(C(=O)Nc4ccc(C(C)(C)C)cc4)c3)CC2)cc1.O=C(O)C(F)(F)F | 98 | 3 | 46
CCCNC(=O)c1cncc(-c2ccc(CNC(CC)c3ccccc3)cc2)c1.O=C(O)C(F)(F)F (centres undefined) | 92 | 1 | 20
COc1ccc2nccc(N3CCN(CCNCc4ccc5c(n4)NC(=O)CO5)CC3)c2c1.Cl | 92 | 5 | 18
CCCCCc1cnc2nc(N)nc(N)c2c1C.Cl | 96 | 23 | 64
CCc1ccc(S(=O)(=O)Nc2cccc(CCN3CCC(N4CCCCC4)CC3)c2)cc1 | 100 | 20 | 21
Cc1cccc2nc(-c3cccc(-c4ccc(NC(=O)Cc5c[nH]cn5)cc4)c3)[nH]c12 | 100 | 93 | 4
COc1ccc(CNCc2ccc(F)cc2)cc1-c1ccc(OC)c(S(=O)(=O)NCCN2CCCC2)c1.O=C(O)C(F)(F)F | 100 | 88 | 24
CCNc1cc(CCCC(=O)OCC)nc(Nc2ccc(C)cc2)n1.O=C(O)C(F)(F)F | 100 | 63 | 17
CN(C)CCNCc1cccc(-c2ccc3c(Nc4ccc(Oc5ccccc5)cc4)ccnc3c2)c1 | 100 | 99 | 31
Cc1ccccc1C1CCN(C2CCC(NC(=O)c3cc4cc(C(C)C)ccc4[nH]3)CC2)CC1 (centres undefined) | 99 | 100 | 100
CC(=O)Nc1ccc(CNCCc2ccc(NC(=O)c3cc(Cl)cc(Cl)c3)cc2)cc1 | 100 | 31 | 10
Br.Clc1ccc(-c2nc(-c3ccncc3)c[nH]2)cc1Cl | 96 | 63 | 1
CCCn1cnc2cc(C(=O)Nc3ccc(-c4cccc(CN(C)C)c4)cc3)ccc2c1=O | 95 | 6 | 26
O=C(c1ccco1)c1cn(CCOc2ccccc2)c2ccccc12 | 98 | 10 | 5
